From PubChem
KLF5 inhibitor = kruppel-like factor 5 inhibition; DLD-1 KLF5 promoter-luciferase reporter, luminescence; inhibition, % at 5 µM; 290,000 tested, 0.23% active;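 active = inhibition above a per-plate limit of that plate's mean compound inhibition plus 3 SD, cut at about 60% in these data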;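 note: 0% = DMSO wells and 100% = LY294002 at 200 µM; higher means less KLF5 promoter-driven luciferase light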
BaF3 tox = reduces parental Ba/F3 cell viability, JAK2V617F counter-screen; CellTiter-Glo ATP luminescence; AID 1486; inhibition, % at 5.6 µM; 220,000 tested, 1.1% active;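 active = inhibition above a per-campaign cutoff, the mean inhibition of all tested compounds plus 3 SD, cut at about 27% in these data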;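 note: 0% = DMSO wells and 100% = JAK Inhibitor I control wells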
GPR7 antag = human neuropeptides B/W receptor 1 antagonism; 290,000 tested, 1.1% active; AID 1861; GPR7-expressing cells, fluorescence antagonist assay; inhibition, % at 4.4 µM; in the data active = inhibition above about 16%, passing the limit was not always enough;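 note: cells stimulated with the agonist NPW; 0% = agonist with vehicle and 100% = vehicle without agonist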
Target sequence (P48145 whole entry, looked up): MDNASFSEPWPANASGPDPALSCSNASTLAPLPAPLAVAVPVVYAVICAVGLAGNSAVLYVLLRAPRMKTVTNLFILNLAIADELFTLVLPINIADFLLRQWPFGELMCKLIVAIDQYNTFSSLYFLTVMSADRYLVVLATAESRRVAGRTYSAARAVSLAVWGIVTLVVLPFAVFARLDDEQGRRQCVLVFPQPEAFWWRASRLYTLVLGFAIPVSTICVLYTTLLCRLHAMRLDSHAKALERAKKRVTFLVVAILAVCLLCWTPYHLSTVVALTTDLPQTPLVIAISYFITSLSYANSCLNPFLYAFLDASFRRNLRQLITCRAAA
FID counter = fluorescent intercalator displacement, NS3 helicase counter-screen | DNA fluorescent intercalator displacement, fluorescence | inhibition, % at 7.9 µM | 290,000 tested, 0.17% active | AID 1845; in the data active = inhibition above about 37%;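 note: 0% = vehicle and 100% = reference compound; higher means more ethidium bromide displaced from hairpin DNA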
Ba/F3 V617F tox = lowers viability of Ba/F3 cells expressing EpoR and JAK2V617F; 220,000 tested, 1.1% active; inhibition, % at 5.6 µM; ATP luminescence; AID 1446;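 active = inhibition above the campaign mean plus 3 SD over all tested compounds, cut at about 24% in these data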;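 note: cytokine-independent growth of Ba/F3 cells driven by EpoR plus mutant JAK2; 0% = DMSO-treated cells and 100% = JAK inhibitor I control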
IEC-6 cytotox = kills IEC-6 intestinal cells in KLF5 counter-screen; IEC-6 cytotoxicity, luminescence viability; inhibition, % at 5 µM; 290,000 tested, 0.78% active; in the data active = inhibition above about 22%;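 note: 0% = plate median of test compound wells and 100% = cytotoxic reference compound wells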
An asterisk follows results filed as active; · = no result given. An excerpt weighted towards active compounds, which were near 2.6% of everything screened.

SMILES	KLF5 inhibitor	BaF3 tox	GPR7 antag	FID counter	Ba/F3 V617F tox	IEC-6 cytotox
CCCCNC(=O)c1sc(=S)n2c1[nH]c(=O)c1ccccc12	-23	101*	-9	-8	-2	-3
CCCCCCc1ccc(OC(=O)c2ccncc2)cc1	-12	·	-14	-21	·	0
c1cnc2ccc(C(c3nnnn3C3CCCCC3)N3CCN(C4CCCCC4)CC3)cc2c1 (configuration not stated)	-10	33*	-2	17	37*	-6
O=C(Cn1cnc2c(nnn2Cc2ccc(F)cc2)c1=O)Nc1ccc2c(c1)OCCO2	-17	·	-8	-8	·	-4
Cc1nn(C(=O)c2c([N+](=O)[O-])cnn2C)c(C)c1Cl	-38	3	-15	-1	2	-3
CCN1C(=O)[C@@H]2[C@H](C1=O)[C@@H]1C(=O)Nc3ccccc3C(=O)N1[C@@H]2c1cccc(Cl)c1	-14	·	2	-21	·	-2
Cc1nc2c(-c3ccc(Cl)cc3)c(C)[nH]n2c(=O)c1Cc1ccccc1	35	41*	-13	-11	31*	14
NC(N)=NC(N)=Nc1ccc(SC(F)(F)F)cc1	12	67*	6	22	75*	35*
O=C(Cn1nc(CNc2ccc(Cl)cc2)[n+]2c1CCCCC2)c1ccc(Br)cc1	10	0	-3	23	-2	8
COc1ccc(C2Nc3ccccc3C(=O)N2Cc2ccco2)cc1CN1C(=O)c2ccccc2C1=O (configuration not stated)	-8	5	10	-25	-4	-8
CCN(C(=O)COc1cc(=O)n(C)c2ccccc12)c1cccc(Cl)c1	-24	3	-1	-29	-1	-2
CC(=O)Nc1ccc(SCC(=O)c2c(N)n(Cc3ccccc3)c(=O)n(C)c2=O)cc1	-4	-2	-15	-3	-1	-6
O=C(Nc1ccc([N+](=O)[O-])cc1)C(=O)Nc1cccc(C(=O)O)c1	81*	9	-6	-3	7	10
O=C(NCc1nc2ccccc2[nH]1)C1=C[C@H](C2CCCCC2)C[C@H](OCc2ccc(CO)cc2)O1	6	-2	-16	-7	-2	1
CC1(C)CC(=O)C(C(C2=C(O)CC(C)(C)CC2=O)c2ccc([N+](=O)[O-])cc2)C(=O)C1 (configuration not stated)	-7	3	-12	-7	-1	-8
Cc1cc(C(=O)CSc2nnc(-c3ccco3)o2)c(C)n1CC1COc2ccccc2O1 (configuration not stated)	-2	8	20*	-42	-4	-15
CC(=O)Nc1cccc(NC(=S)Nc2cccc3ccccc23)c1	-106	·	1	-3	·	6
CCN(CC)CCNC(=S)Nc1ccc2nc(N3CCCC3)cc(C)c2c1	-7	1	-7	49*	1	12
O=C(Nc1cccs1)Nc1c(F)c(F)c(F)c(F)c1F	-2	52*	-4	0	43*	4
Cc1cccc(C)c1NC(=O)CN(C)c1ccc(C(F)(F)F)cn1	-4	6	11	-9	-2	-5
O=C(C[n+]1cc(Br)cc2ccccc21)c1ccc(Br)cc1	-11	·	0	2	·	4
S=C(Nc1ccc(Cl)cc1)N1CCN(C2CCCCC2)CC1	-3	36*	-11	6	23	-4
Cc1cccc(N2CCN(C(=O)c3ccc4ncsc4c3)CC2)c1C	47	54*	15	-38	60*	36*
CCCc1c(CC)c(=N)c2ccccc2n1C	-9	65*	8	8	71*	6
Cn1c(-c2ccccc2[N+](=O)[O-])[n+](C)c2ccccc21	-32	58*	-5	1	57*	-2
SMILES	KLF5 inhibitor	BaF3 tox	GPR7 antag	FID counter	Ba/F3 V617F tox	IEC-6 cytotox
COc1ccc(C2(O)CN(c3ccc(C)cc3)C3=[N+]2CCCC3)cc1 (configuration not stated)	9	34*	-6	-6	17	-4
C[C@H]1CC[C@H]2C(=O)N3[C@H](c4cccc(N5CCCC5=O)c4)[C@@H](C)CC[C@H]3C(=O)N2[C@@H]1c1cccc(N2CCCC2=O)c1	3	4	-8	-52	-1	0
Cc1cc(C)c(S(=O)(=O)N(C)CC(=O)NCc2cccnc2)c(C)c1	-10	·	2	-18	·	5
S=C(Nc1cccc(Cl)c1Cl)N1CCC2(CC1)OCCO2	1	30*	-17	-1	3	5
COC(=O)c1sc2nc(CN3CCN(c4cccc(C(F)(F)F)c4)CC3)[nH]c(=O)c2c1C	-35	5	-7	0	-1	-6
CCOC(=O)c1ccc(COC(=O)CNC(=O)CNC(=O)c2ccc(OC)cc2)o1	9	3	-5	-11	-4	-4
CC(OC(=O)c1cc2sccc2n1C)C(=O)NCc1ccco1 (configuration not stated)	-8	2	-5	-15	1	1
COCCCNC(=S)NNC(=O)C1CC1c1ccc(C(C)(C)C)cc1 (configuration not stated)	-21	38*	-23	-27	7	-2
O=[N+]([O-])c1ccc2[nH]cc(S(=O)(=O)N3CCN(c4cccc(Cl)c4)CC3)c2c1	-8	·	7	39*	·	14
Cc1cc2nc(N=C(N)N)nc(C)c2cc1C	21	65*	19*	33	73*	15
C[C@@]12CC(=O)NC1N(C(=O)c1cccc(C(F)(F)F)c1)C(c1ccccc1OC(=O)c1cccc(C(F)(F)F)c1)C2 (some centres not stated)	-36	1	6	-28	-2	6
CSc1nc(-c2ccco2)nn1C(=O)Cc1ccccc1	5	2	-13	-4	2	2
O=C(CSc1nnnn1-c1ccccc1)c1ccc(O)cc1O	-28	-1	-5	-5	-2	-4
Cc1ccc(C)c(NC(=O)C(Sc2cccc[n+]2[O-])c2ccccc2)c1 (configuration not stated)	1	6	-15	-8	2	5
COc1ccc(F)c(CN2CCC(CO)(Cc3cccc(C(F)(F)F)c3)CC2)c1	6	6	18	39*	10	2
CC(C)CCNC(=O)C(c1ccncc1)N(Cc1cccs1)C(=O)Cn1nnc(-c2ccc(F)cc2)n1 (configuration not stated)	-6	0	-9	0	-3	1
CNc1ccccc1C(C)(C)c1cc(-c2cccc(Br)c2)no1	7	76*	-11	-9	62*	4
CC(C)c1cc(C(=O)Nc2cc(Br)ccc2O)no1	-110	29*	3	1	27*	-4
COc1cc(/C=C(\C#N)C(=O)NC(C)C)ccc1OCc1ccc(C(=O)O)cc1	-17	-1	-18	-40	-2	-2
OCCNc1ncnc2ccc(Br)cc12	2	2	-12	-4	-1	2
Fc1ccc(CNCc2ccccc2Cl)cc1	-22	1	19*	15	-1	-1
COC(=O)CC1C(=O)NCCN1C(=O)CSc1nc2ccccc2o1 (configuration not stated)	-27	5	22*	-3	-1	3
COc1cc2c(cc1OC)C1(Nc3c-2c(-c2ccccc2)nn3-c2ccccc2)C(=O)Nc2ccccc21 (configuration not stated)	12	2	-7	-8	-5	-2
